Source: PubChem BioAssay (NCATS)
Where “and” joins values, the source holds several entries; their conditions need not be identical. Equal values may be shown once. Inconclusive results are not listed. Calls of active or inactive are those of the source. The call rests on the fitted dose curve; in most records, active means well fitted curve in the direction sought with a large enough effect; inconclusive means small, poorly fitted or top-dose-only effect, or another doubt; inactive means no such curve, though single readings can be large; an effect the other way counts as inactive or inconclusive.

Biological target: Cellular tumor antigen p53 (Homo sapiens) (UniProt P04637)
Sequence (P04637 whole entry, looked up): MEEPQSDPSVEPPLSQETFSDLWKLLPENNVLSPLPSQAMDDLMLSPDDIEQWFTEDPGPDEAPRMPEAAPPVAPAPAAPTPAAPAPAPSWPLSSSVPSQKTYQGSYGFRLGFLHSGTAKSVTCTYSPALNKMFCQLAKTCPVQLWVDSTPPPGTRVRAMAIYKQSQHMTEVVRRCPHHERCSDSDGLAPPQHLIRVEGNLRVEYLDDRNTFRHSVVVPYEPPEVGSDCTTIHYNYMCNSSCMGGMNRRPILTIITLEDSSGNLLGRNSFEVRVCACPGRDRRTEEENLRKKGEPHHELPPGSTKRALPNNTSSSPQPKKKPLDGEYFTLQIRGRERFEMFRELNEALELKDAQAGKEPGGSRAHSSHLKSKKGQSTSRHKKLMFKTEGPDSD
Test: Primary qHTS for small molecule compounds that upregulate eGFP-tagged delta133p53alpha (in N-terminal) cells. (AID 2060322);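 further: cells pre-induced with doxycycline then dosed without doxycycline; 0% = DMSO vehicle and 100% = reference activator; nearly all actives have a fitted effect of over 75% in size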
Conditions: NCI-H358 eGFP-delta133p53alpha fluorescence, 24 h; activation: active compounds read high
Method in brief: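 NCI-H358 cells pre-induced 24 h with 10 ng/ml doxycycline for eGFP-delta133p53alpha, plated dox-free and exposed 24 h at 37C to titrated compounds. Fixed, Hoechst-stained; gated GFP peak intensity by laser scanning cytometry, normalized to DMSO (0%) and 57.5 uM 5-azacytidine (100%).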

SMILES	activation
Cn1c(=O)c2c(nc(/C=C/c3cccc(Cl)c3)n2C)n(C)c1=O	-0.199% (inactive)
O=C1/C(=C/c2ccsc2)CC/C1=C\c1cccs1	14.3% (inactive)
NS(=O)(=O)C#Cc1ccccc1	60.6% (inactive)
CC(C)CC(NP(=O)(O)O[C@@H]1O[C@@H](C)[C@H](O)[C@@H](O)[C@H]1O)C(=O)NC(Cc1c[nH]c2ccccc12)C(=O)O (stereo not given in full)	-14.9% (inactive)
CC(C)NC[C@H](O)COc1ccc(CC(N)=O)cc1	-18.8% (inactive)
O[Si](CCCN1CCCCC1)(c1ccc(F)cc1)C1CCCCC1 (stereo not given)	-77.2% (inactive)
O=C(NCCN1CCOCC1)c1ccc(Cl)cc1	-2.82% (inactive) and -8.35% (inactive)
C[C@H](O)C(=O)C1=Nc2c(nc(N)[nH]c2=O)NC1	-8.4% (inactive)
C[C@]12CCC(=O)C=C1CC[C@@H]1[C@@H]2CC[C@@]2(C)[C@H]1CC[C@]2(O)C(=O)CO	12.6% (inactive) and 23.7% (inactive)
NC/C=C/C(=O)O	18.6% (inactive) and -17.5% (inactive)
C[C@]12C[C@H](O)[C@H]3[C@@H](CCC4=CC(=O)CC[C@@]43C)[C@@H]1CC[C@@H]2C(=O)CO	-5.02% (inactive) and -5.37% (inactive)
NC(=O)CNCCC(c1ccccc1)c1ccccc1	-18.2% (inactive)
CCCc1c(-c2ccc(O)cc2)nn(-c2ccc(O)cc2)c1-c1ccc(O)cc1	-36.4% (inactive)
CC(C)NCC(O)COc1ccc(COCCOC(C)C)cc1 (stereo not given)	-8.37% (inactive) and -9.29% (inactive) and -8.52% (inactive)
CN1CC(=O)N/C1=N/C(=O)Nc1cccc(Cl)c1	5.86% (inactive)
CNc1ncnc2c1ncn2[C@@H]1O[C@H](CO)[C@@H](O)[C@H]1O	5.48% (inactive)
Clc1cccc(Cl)c1NC1=NCCN1	-3.23% (inactive) and -7.34% (inactive) and -13.7% (inactive)
COC(=O)[C@@H](N)Cc1ccc(O)c(O)c1	2.51% (inactive) and -29.9% (inactive)
CCCCNc1c(C(=O)OCC)c(C)nc2c1cnn2CC	8.47% (inactive) and 3.05% (inactive)
C[N+]1(C)C2CC(OC(=O)[C@H](CO)c3ccccc3)CC1C1OC12 (stereo not given in full)	4.68% (inactive) and -6.58% (inactive)

SMILES	activation
CN(C)CCC=C1c2ccccc2CCc2ccccc21	-12.6% (inactive) and -30.9% (inactive)
C(=C\c1ccccc1)/CN1CCN(C(c2ccccc2)c2ccccc2)CC1	-1.67% (inactive) and -21% (inactive)
CCCn1c(=O)c2c(ncn2C)n(CCC)c1=O	-49.6% (inactive)
CN(C)CCOC(=O)COc1ccc(Cl)cc1	-18.4% (inactive) and -20.3% (inactive)
Cn1cnc2c(NCc3ccccc3)nc(NCCO)nc21	-37% (inactive)
CCC(=O)N1CCN(C(=O)c2ccccc2)CC1	-16% (inactive)
Cc1cc(NC2CCCCC2)nc(-n2nc(C)cc2C)n1	-20.8% (inactive)
N[C@@H](COP(=O)(O)O)C(=O)O	-2.51% (inactive) and -5.8% (inactive)
Cn1cc(C(=O)OCC2CCN(CCNS(C)(=O)=O)CC2)c2ccccc21	-16.5% (inactive)
CCCNC(C)C(=O)Nc1ccccc1C (stereo not given)	-9.21% (inactive) and 30.8% (inactive)
O=C(O)c1cc([N+](=O)[O-])ccc1NCCCc1ccccc1	-7.19% (inactive)
NC(N)=NC(N)=Nc1ccccc1	-1.81% (inactive)
CCN(CC)CCNC(=O)c1ccc(NC(C)=O)cc1	18.6% (inactive) and -9.2% (inactive)
CC(N)C(=O)OC(C)(C)Cc1ccc(Cl)cc1 (stereo not given)	19.8% (inactive) and -28.1% (inactive)
CC(=O)c1ccc(S(=O)(=O)NC(=O)NC2CCCCC2)cc1	3.35% (inactive) and -2.1% (inactive)
COc1ccc(CCN(C)CCCC(C#N)(c2cc(OC)c(OC)c(OC)c2)C(C)C)cc1OC (stereo not given)	-8.73% (inactive)
CC(=O)/C(C)=N/O	-2.27% (inactive)
CN(C)C(=O)Oc1cccc([N+](C)(C)C)c1	-10.7% (inactive) and -13.7% (inactive)
CCCN(CC1CC1)c1nc(C)nc(Nc2c(Cl)cc(Cl)cc2Cl)c1Cl	-22.7% (inactive)
O=C(O)c1cc2cc(F)ccc2[nH]1	-70.8% (inactive)

Biological target: Cellular tumor antigen p53 (Homo sapiens) (UniProt P04637)
Test: Primary qHTS for small molecule compounds that upregulate eGFP-tagged delta133p53alpha (in C-terminal) cells. (AID 2060324); further: potency means the concentration at half of the fitted maximal effect;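 on GFP increase (activation): 0% = DMSO wells and 100% = 57.5 µM 5-azacytidine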
Conditions: NCI-H358 delta133p53alpha-eGFP (C-terminal tag), GFP fluorescence imaging, 24 h; series mostly up to 57.5 µM; GFP increase (activation): at the top concentration
Method in brief: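 Read-out: gated-cell GFP peak intensity (laser scanning cytometer), plate-normalized with DMSO as 0% activity, after 24 h compound exposure at 37C. Cells were C-terminal eGFP-tagged delta133p53alpha NCI-H358, doxycycline-induced (100 ng/ml, 24 h) before plating.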

SMILES	GFP increase (activation)	Potency
Cn1c(=O)c2c(nc(/C=C/c3cccc(Cl)c3)n2C)n(C)c1=O	-5.42% (inactive)	–
O=C1/C(=C/c2ccsc2)CC/C1=C\c1cccs1	2.38% (inactive)	–
NS(=O)(=O)C#Cc1ccccc1	–	30.1 µM (active)
CC(C)CC(NP(=O)(O)O[C@@H]1O[C@@H](C)[C@H](O)[C@@H](O)[C@H]1O)C(=O)NC(Cc1c[nH]c2ccccc12)C(=O)O (stereo not given in full)	6.32% (inactive)	–
CC(C)NC[C@H](O)COc1ccc(CC(N)=O)cc1	-1.56% (inactive)	–
O[Si](CCCN1CCCCC1)(c1ccc(F)cc1)C1CCCCC1 (stereo not given)	3.86% (inactive)	–
O=C(NCCN1CCOCC1)c1ccc(Cl)cc1	-3.16% (inactive)	–
C[C@H](O)C(=O)C1=Nc2c(nc(N)[nH]c2=O)NC1	-6.26% (inactive)	–
C[C@]12CCC(=O)C=C1CC[C@@H]1[C@@H]2CC[C@@]2(C)[C@H]1CC[C@]2(O)C(=O)CO	-16.5% (inactive)	–
NC/C=C/C(=O)O	-1.68% (inactive)	–
C[C@]12C[C@H](O)[C@H]3[C@@H](CCC4=CC(=O)CC[C@@]43C)[C@@H]1CC[C@@H]2C(=O)CO	2.5% (inactive)	–
NC(=O)CNCCC(c1ccccc1)c1ccccc1	-9.14% (inactive)	–
CCCc1c(-c2ccc(O)cc2)nn(-c2ccc(O)cc2)c1-c1ccc(O)cc1	-5.26% (inactive)	–
CC(C)NCC(O)COc1ccc(COCCOC(C)C)cc1 (stereo not given)	7.29% (inactive)	–
CN1CC(=O)N/C1=N/C(=O)Nc1cccc(Cl)c1	2.07% (inactive)	–
CNc1ncnc2c1ncn2[C@@H]1O[C@H](CO)[C@@H](O)[C@H]1O	-2.28% (inactive)	–
Clc1cccc(Cl)c1NC1=NCCN1	-14.3% (inactive)	–
COC(=O)[C@@H](N)Cc1ccc(O)c(O)c1	0.227% (inactive)	–
CCCCNc1c(C(=O)OCC)c(C)nc2c1cnn2CC	-15.1% (inactive)	–
C[N+]1(C)C2CC(OC(=O)[C@H](CO)c3ccccc3)CC1C1OC12 (stereo not given in full)	–	inactive

SMILES	GFP increase (activation)	Potency
CN(C)CCC=C1c2ccccc2CCc2ccccc21	-0.87% (inactive)	–
C(=C\c1ccccc1)/CN1CCN(C(c2ccccc2)c2ccccc2)CC1	-0.329% (inactive)	–
CCCn1c(=O)c2c(ncn2C)n(CCC)c1=O	-0.709% (inactive)	–
CN(C)CCOC(=O)COc1ccc(Cl)cc1	-4.32% (inactive)	–
Cn1cnc2c(NCc3ccccc3)nc(NCCO)nc21	5.63% (inactive)	–
CCC(=O)N1CCN(C(=O)c2ccccc2)CC1	-3.9% (inactive)	–
Cc1cc(NC2CCCCC2)nc(-n2nc(C)cc2C)n1	11.1% (inactive)	–
N[C@@H](COP(=O)(O)O)C(=O)O	-1.15% (inactive)	–
Cn1cc(C(=O)OCC2CCN(CCNS(C)(=O)=O)CC2)c2ccccc21	-10.2% (inactive)	–
CCCNC(C)C(=O)Nc1ccccc1C (stereo not given)	-10.6% (inactive)	–
O=C(O)c1cc([N+](=O)[O-])ccc1NCCCc1ccccc1	3.27% (inactive)	–
NC(N)=NC(N)=Nc1ccccc1	1.83% (inactive)	–
CCN(CC)CCNC(=O)c1ccc(NC(C)=O)cc1	7.42% (inactive)	–
CC(N)C(=O)OC(C)(C)Cc1ccc(Cl)cc1 (stereo not given)	-2.05% (inactive)	–
CC(=O)c1ccc(S(=O)(=O)NC(=O)NC2CCCCC2)cc1	8.87% (inactive)	–
COc1ccc(CCN(C)CCCC(C#N)(c2cc(OC)c(OC)c(OC)c2)C(C)C)cc1OC (stereo not given)	4.36% (inactive)	–
CC(=O)/C(C)=N/O	2.59% (inactive)	–
CN(C)C(=O)Oc1cccc([N+](C)(C)C)c1	-16% (inactive)	–
CCCN(CC1CC1)c1nc(C)nc(Nc2c(Cl)cc(Cl)cc2Cl)c1Cl	2.88% (inactive)	–
O=C(O)c1cc2cc(F)ccc2[nH]1	7.32% (inactive)	–
